# Screening results (PubChem BioAssay)
# Rows were chosen to be rich in hits. Some 4.3% of all compounds tested hit in one or more screens of this group.
# Peg3 promoter: Peg3 promoter activity inhibition. HeLa PEG-Prom luciferase reporter, luminescence, overnight. inhibition, % at 20 µM. hit rate 1.7% among 360,000. AID 588405;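 active = inhibition of at least 50% at 20 µM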
# TRPM1 prom inh: MITF TRPM1 promoter inhibition in SK-MEL-5 cells | inhibition, % at 12.5 µM | AID 488899 | SK-MEL-5 TRPM1 promoter luciferase, 24 h | hit rate 0.83% among 330,000;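 active = mean inhibition across replicates of 60% or more, whatever share of single replicates reaches that level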
# HIF-2a inh: HIF-2a inhibition. 786-0 RCC cells HIF-2a reporter, luciferase luminescence, overnight. inhibition, % at 18.8 µM. hit rate 0.72% among 360,000;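 active = inhibition of the luminescence signal of 40% or more relative to plate controls, in a single-dose primary screen at 18.75 µM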
# CHOP inhibitor: CHOP inhibition in unfolded protein response | CHO-K1 CHOP-promoter luciferase, tunicamycin-induced, 15-18 h | inhibition, % at 10 µM | hit rate 3.8% among 220,000 | AID 2732;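 active = compounds that reduced the stress-induced luciferase reporter signal by more than about 70% of percent inhibition, limit read from the data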;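 note: 0% = tunicamycin plus vehicle and 100% = wells without tunicamycin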
# CF NFkB block: cystic fibrosis NF-kB activation inhibition | KKLEB NF-kB-GFP reporter, PAF-induced, GFP fluorescence overnight | inhibition, % at 5 µM | AID 588850 | hit rate 0.86% among 360,000;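 active = at least 50% inhibition at 5 µM, scaled per plate between neutral and stimulator controls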;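 note: PAF is a Pseudomonas aeruginosa culture filtrate used as stimulus; plate controls were PAF-stimulated DMSO wells for no effect and unstimulated DMSO wells for full effect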
# KKLEB cytotox: counter-screen for CF NF-kB inhibitors: cytotoxicity. KKLEB CF airway cells viability, ATPlite luminescence, overnight; stronger effect = lower value; cells stimulated with P. aeruginosa culture filtrate. hit rate 0.36% among 360,000. AID 602141. activity change (cytotoxicity), % at 5 µM;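 active = corrected activity change at or below -50% at 5 µM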
# * hit, by the source's call; ? = inconclusive; . = not tested or not shown.
SMILES,Peg3 promoter,TRPM1 prom inh,HIF-2a inh,CHOP inhibitor,CF NFkB block,KKLEB cytotox
CCN1C(=O)[C@H]2[C@@H](c3ccc(-c4ccc(OC)cc4)cc3)N3CCCC[C@@]3(C(=O)OC)[C@H]2C1=O,23,3,6,.,-17,23
O=C(NCCCN1CCOCC1)c1ccc2c(c1)N(Cc1c(F)cccc1Cl)C(=O)CS2,7,2,12,.,-18,2
Cc1ccc2[nH]c(=O)cc(C(=O)OCC(=O)c3ccc(F)cc3)c2c1,13,12,9,77*,-11,-8
Cc1cc2c(NCc3ccccc3)ncnc2s1,18,8,8,.,37,-21
CCOC(=O)c1cnn(-c2cc(C)nc3c(-c4ccccc4)c(C)nn23)c1N,-1,-9,4,81*,7,-4
COc1ccc(-c2c(-c3ccccc3OC)oc3ccccc23)cn1,-69,-28,-103,.,-23,-1
CC(C)CCNC(=O)C1C2C=CC3(CN(Cc4ccccc4Cl)C(=O)C13)O2 (stereo unspecified),-1,1,13,92*,-15,-1
Cc1cc(C(=O)CSc2nnc(N)s2)c(C)n1CCc1ccc(Cl)cc1,-24,-31,-91,40,0,7
COc1ccccc1-n1cc(-c2ccccc2)c2c(=S)nc[nH]c21,33,3,22,.,12,-16
CC(C)(C)C(=O)Cn1ncc(N2CCOCC2)c(Cl)c1=O,-24,.,-29,.,-2,-6
COc1ccccc1N1CCN(CCN(C(=O)c2ccc(I)cc2)c2ccccn2)CC1,.,.,.,12,.,.
O=C1CC(c2ccco2)CC(O)=C1C=Nc1cc(Cl)cc(Cl)c1 (stereo unspecified),6,-9,10,84*,19,-6
CN(C)CCCN(C(=O)CCc1ccccc1)c1nc2ccc(F)cc2s1,-2,0,-3,18,3,5
O=C(CCc1ccccc1)N/N=C\C1CC=CCC1 (stereo unspecified),4,-4,6,.,-4,6
Brc1ccc2c(c1)-c1ccccc1C1=NCCN12,87*,.,-56,.,-177,-6
O=C(NCCc1cccs1)Nc1nnc([C@H]2C[C@H](O)[C@@H](CO)O2)s1,-11,.,8,.,-6,12
O=C(Cc1cccc(NC(=O)C2CCCN(C(=O)C3CCCCC3)C2)c1)Nc1cccc(C(=O)N2CCCCC2)c1 (stereo unspecified),-6,1,-5,.,-17,16
CS(=O)(=O)n1nc(OC(=O)c2cc(Br)ccc2Cl)cc1N,17,0,22,-46,5,1
CCOC(=O)C1=C(c2ccccc2)NC(N)=NC1c1ccc(OCc2ccc(C(=O)OC)cc2)cc1 (stereo unspecified),104*,11,-3,-2,24,-34
COCCN(CC(=O)Nc1cccc(C)c1C)C(=O)c1oc2c(Cl)cccc2c1C,52*,13,18,.,-10,-7
CCC(C)c1ccc(OCCCCN2CCOCC2)cc1 (stereo unspecified),-9,10,-9,41,14,2
COC(=O)c1cc([N+](=O)[O-])c(-n2ccnc2)c([N+](=O)[O-])c1,43,14,12,90*,6,-2
CC(NC(=O)COc1ccccc1-c1ccccc1)c1ccccc1 (stereo unspecified),33,-11,30,77*,6,-1
CC(=O)C1CCC2C3CCC4=CC(=O)C=CC4(C)C3C(=O)CC12C (stereo unspecified),15,9,5,.,5,-10
COc1cc(/C=C(\C#N)C(=O)Nc2cc(C(F)(F)F)ccc2Cl)ccc1OCC(=O)Nc1cccc(C(F)(F)F)c1,8,10,2,74*,18,-7
SMILES,Peg3 promoter,TRPM1 prom inh,HIF-2a inh,CHOP inhibitor,CF NFkB block,KKLEB cytotox
CCc1nnc(NC(=O)COC(=O)c2cc(OC)cc(OC)c2)s1,-2,7,10,.,25,-8
O=Cc1cn(-c2ccccc2)nc1-c1ccccc1,-72,-42,-156,.,6,-15
CCOC(=O)c1cccc(NC(=O)Cn2cc3c(n2)CCC(C)C3)c1 (stereo unspecified),7,7,-17,83*,-4,12
Cc1ccccc1NC(=S)NCc1ccccc1,-2,8,6,-3,-9,3
COc1ccccc1NS(=O)(=O)c1cc(NC(=O)c2ccc(Cl)nc2)ccc1Cl,50*,64*,20,56,-14,15
Clc1ccc(-c2onc3c2CCCC3)cc1,-92,-35,-144,78*,-3,12
CC1=C(O)C(=O)C(C2=C(O)C(=O)C(C)=C(O)C2=O)=C(O)C1=O,15,2,-3,.,-18,-2
CCCSc1nc(C)c(C(C)=O)cc1C#N,0,-3,-8,70*,2,-2
COc1ccc(S(=O)(=O)N(C)CC(=O)Nc2ccc(C(F)(F)F)cc2)cc1Cl,15,2,19,81*,3,6
Cc1ccc(-n2nc(C)c3c(-c4cccs4)c(C#N)c(N)nc32)cc1,86*,17,3,35,26,-4
CC(C)CCNc1nc(N)c([N+](=O)[O-])c(N2CCCCCC2)n1,20,13,6,.,32,-10
COc1ccc(C2/C=C\CN(C(=O)c3ccc(C)cc3)[C@H](Cc3ccccc3)C(=O)N2Cc2ccc(F)cc2)cc1 (stereo partly specified),70*,1,-1,-9,-7,-8
C=CCOc1cccc(/C=C2\C(=O)N(Cc3ccc(C)cc3)C(C)=C2C(=O)OC)c1,42,-13,63*,-8,-5,3
Cc1cc(C)c(C#N)c(SCC(=O)OC2CCCCC2)n1,-20,-8,0,77*,-5,2
Cc1ccc(S(=O)(=O)N2CC3CCCN3c3ccc(C(F)(F)F)cc32)cc1 (stereo unspecified),31,2,24,55,5,-19
NS(=O)(=O)c1ccc(N=Nc2c[nH]c(=O)c(O)c2)cc1,17,3,41*,5,3,1
CCC(=O)Nc1cc2nn(-c3ccc(C)cc3)nc2cc1C,62*,60,-40,91*,-6,-32
Fc1ccc(NC(=S)Nc2cc(-c3ccccc3)[nH]n2)cc1Cl,5,15,8,70*,-13,3
COc1ccc(-c2csc(NC(=S)NC(=O)/C=C/c3ccco3)n2)cc1OC,31,23,27,95*,28,-24
O=[N+]([O-])c1ccc(/C=N/Nc2ccnc3cc(Cl)ccc23)o1,93*,?,-166,.,-30,2
Cn1c(=O)c(C(=O)c2ccccc2)c(O)c2ccccc21,6,.,16,.,-11,1
CN(C)CCOc1ccc(-c2c(-c3ccsc3)sc3ccccc23)cc1,98*,3,-2,.,42,-31
Cc1csc(NC(=O)CSc2nsc(SCC(=O)Nc3nc(C)cs3)c2C#N)n1,-179,-1,-179,43,13,-5
CCOc1ccc(-c2cc(CCCC(=O)NCc3cccnc3)no2)cc1,-263,.,-141,80*,5,-2
Cc1cc(C)cc(NCc2cc(=O)oc3cc(C)c(O)cc23)c1,26,5,17,.,7,1
